Gal4-VP16 FLuc: counter-screen for ROR gamma inhibitors: Gal4-VP16 reporter; Drosophila S2 Gal4-VP16 UAS-luciferase, luminescence, 20 h; Potency, µM (top dose mostly 53.6 µM), for inactives: at the highest dose activity, negative = inhibition, most hits filed as inhibitors; actives 3.5% (n = 310,000);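 further: Gal4-VP16 expression switched on by copper sulfate through the metallothionein promoter; nearly all actives have a fitted effect of over 50% in size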
TDP1 cell CPT: growth inhibition of DT40 Tdp1-/-;hTDP1 cells with camptothecin (screen for TDP1 inhibitors) | actives 12% (n = 420,000) | chicken DT40 Tdp1-/-;hTDP1 cells + 20 nM CPT, ATP luminescence, 48 h | AID 686979 | Potency, µM (titrated, usually from 46.2 µM), inactives show at the top dose activity change, negative = growth inhibition, actives largely listed as inhibitors; further: nearly all actives have a fitted effect of over 55% in size
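Chicken DT40 Tdp1-/- cells complemented with human TDP1, 400 cells/well, exposed to compounds plus 20 nM camptothecin for at least 48 h at 37 C; viability read as ATP content by CellTiter-Glo luminescence.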
ELG1 DNA repair: blocks ELG1-dependent DNA repair in HEK293T cells | Potency, µM (titrated, usually from 46.1 µM), for the others: top-dose activity change, negative = inhibition, hits mostly inhibitors | actives 2.3% (n = 330,000) | HEK293T ELG1-luciferase reporter, luminescence, 16 h; DNA damage induced by 5-fluorouridine | AID 504467; further: nearly all actives have a fitted effect of over 55% in size
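Luminescence from the luciferase reporter, measured 30 min after ONE-Glo reagent at room temperature, was the read-out. Beforehand, 2,000 cells per well were exposed for 16 hr at 37 °C to 5-fluorouridine together with compound or vehicle.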
RORgamma inh: ROR gamma (mouse) transcription inhibition; Drosophila S2 Gal4-RORgamma UAS-luciferase reporter, 20 h; actives 5.4% (n = 310,000); Potency, µM (highest dose often 53.6 µM), for the others: at the top dose activity change, negative = inhibition, actives largely listed as inhibitors; further: nearly all actives have a fitted effect of over 60% in size
Target sequence (P51450 whole entry, looked up, the tested form may be a part): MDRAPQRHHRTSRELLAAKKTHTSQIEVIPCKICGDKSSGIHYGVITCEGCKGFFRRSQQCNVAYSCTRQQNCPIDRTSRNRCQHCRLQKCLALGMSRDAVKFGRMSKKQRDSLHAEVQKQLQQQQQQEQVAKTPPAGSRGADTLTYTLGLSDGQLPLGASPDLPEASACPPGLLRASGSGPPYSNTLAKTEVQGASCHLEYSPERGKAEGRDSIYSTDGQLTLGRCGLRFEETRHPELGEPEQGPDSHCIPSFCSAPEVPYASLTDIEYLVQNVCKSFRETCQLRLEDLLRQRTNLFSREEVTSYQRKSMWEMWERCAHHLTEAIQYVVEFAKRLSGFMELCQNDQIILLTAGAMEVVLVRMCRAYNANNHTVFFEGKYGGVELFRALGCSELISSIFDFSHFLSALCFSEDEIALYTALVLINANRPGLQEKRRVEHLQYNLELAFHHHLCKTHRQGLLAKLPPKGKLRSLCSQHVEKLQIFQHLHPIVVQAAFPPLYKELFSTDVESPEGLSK
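Stable Schneider cell line, Gal4 DNA-binding domain fused to ROR gamma, UAS-luciferase. Cmpd 1 hr RT → CuSO4 700 uM final → 20 hr RT → luciferase reagent 10 min → luminescence.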
TDP1 cell noCPT: qHTS for Inhibitors of human tyrosyl-DNA phosphodiesterase 1 (TDP1): qHTS in cells in absence of CPT | Potency, µM (titrated, usually from 46.2 µM), for the others: top-dose activity change, negative = growth inhibition, usual class: inhibitors | DT40 Tdp1-/- hTDP1 cells, no CPT, ATP luminescence, 48 h | AID 686978, 2013 | actives 15% (n = 420,000); further: nearly all actives have a fitted effect of over 55% in size
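Cells were dispensed at 400 per well, compounds added by pin tool, plates incubated ≥48 hr at 37 °C, then CellTiter-Glo added for 30 min at room temperature before luminescence reading. Line: DT40 Tdp1-/- complemented with hTDP1; camptothecin omitted.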
ALOX12 inh: ALOX12 (human) lipoxygenase inhibition; Potency, µM (doses to about 108 µM), without a hit: at the top dose activity change, negative = inhibition, hits mostly inhibitors; actives 1.1% (n = 580,000); purified 12hLO, xylenol orange hydroperoxide absorbance; P18054
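Purified human 12hLO (150 nM final) in 25 mM Hepes, 0.01% Triton X-100, pH 7.0 was preincubated 15 min at room temperature with compound. Then 40 uM arachidonic acid was added, 30 min. Hydroperoxide was read by Fe-XO absorbance ratio 573/405 nm.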
Active calls of the source: *; ? = inconclusive; · = not tested or not shown; [ ] = dose if it differs, or a comment. Shown are actives, neighbours in structure and some others; about 15% of the full set was active somewhere. The call rests on the fitted dose curve; in most records, active means well fitted curve in the direction sought with a large enough effect; inconclusive means small, poorly fitted or top-dose-only effect, or another doubt; inactive means no such curve, though single readings can be large; an effect the other way counts as inactive or inconclusive. On the % scale 0 is the no-effect control and ±100 the full control effect; potency means the concentration at half of the fitted maximal effect.

SMILES	Gal4-VP16 FLuc	TDP1 cell CPT	ELG1 DNA repair	RORgamma inh	TDP1 cell noCPT	ALOX12 inh
Cc1ccc(-c2noc(CCC(=O)N(C)c3ccccc3C)n2)cc1	?	?	?	-42%	15µM*	0%
CCN1CCN(CCCNC(=O)c2ccc3c(c2)sc2nc(-c4ccc(C)cc4)cn23)CC1	·	1.3µM*	·	·	1.3µM*	?
CCOC(=O)c1c(NC(=S)Nc2ccccc2)sc2c1CC(C)(C)SC2	4µM*	16µM*	?	2.8µM*	?	?
N#CC1(NC(=O)CSc2ccc3ccccc3n2)CCCCC1	·	·	·	·	·	7%
O=C1c2cc(N3CCOCC3)nc(-c3cnc4[nH]ccc4c3)c2CN1CC(F)(F)F	·	·	·	·	·	46%[176 µM]
Cc1cc(C(=O)Cn2cc(C(F)(F)F)ccc2=O)c(C)n1-c1ccccc1	?	?	16%	17%	?	-28%
CC(=O)c1cccc(-c2ccnc3c2CC(C(=O)Nc2ccc4c(c2)OCO4)O3)c1 (centres undefined)	·	4.1µM*	·	·	2.3µM*	13%
COc1ccc(Cc2nnc(Nc3ccccc3)[nH]c2=O)cc1OC	·	·	·	·	·	-5%
CC1CCCCN1CCCNC(=O)c1ccc2c(c1)sc1nc(-c3ccc(F)cc3)cn12 (centres undefined)	·	2.3µM*	·	·	3.3µM*	-15%
COc1ccc(-c2nc3cnccn3c2Nc2ccc(C)cc2)cc1	3%	15µM*	-1%	?	15µM*	10%[57.4 µM]
CC(CN(C)C)CN1c2ccccc2Sc2ccc(C(F)(F)F)cc21 (centres undefined)	-7%	?	·	11%	17µM*	·
COc1ccccc1N1CCN(c2ncccc2CNC(C)Cn2ccnc2)CC1 (centres undefined)	·	·	·	·	·	41%
COC1CCC12CCN(C(=O)NC(C)(C)C)CC2 (centres undefined)	·	·	·	·	·	41%
CN(C)C[C@@H]1CN(C2CCOCC2)C[C@H]1NC(=O)c1cnco1	·	·	·	·	·	126%
CCc1cccc(CC)c1NC(=O)C1SC(=Nc2ccccc2C)C(c2nc3ccccc3s2)=C1N (centres undefined)	2%	?	0%	-22%	23µM*	0%
Oc1c(C(c2ccccc2Cl)N2CCCC2)ccc2cccnc12 (centres undefined)	-80%	15µM*	?	1.6µM*	16µM*	?
C[n+]1c(/C=C/c2ccc3c(c2)OCO3)ccc2ccccc21	-10%	13%	?	-24%	2%	36%
CCOc1ccc(N(CC(=O)Nc2ccc(C)cc2)S(=O)(=O)c2c(C)noc2C)cc1	1%	?	?	-23%	-27%	-21%
O=C(O)CCc1nn2c3ccccc3nc2n(-c2ccccc2)c1=O	-6%	-3%	4%	11µM*	-4%	-6%
O=C(Nc1ccc2c(c1)OCCO2)c1cc2cc(Br)ccc2[nH]1	·	·	·	·	·	14µM*
Cc1ccccc1C1CCCN1C(=O)c1cc(-c2cccs2)on1 (centres undefined)	·	·	·	·	·	-26%
COc1ccc(C2=NN(c3ccccc3)C(=O)/C2=C\c2ccc(O)c(OC)c2)cc1	-18%	-15%	4%	-24%	-28%	-25%
CCOC(=O)CC(NC(=O)c1cc2ccccc2oc1=O)c1ccc(OC)cc1 (centres undefined)	·	·	·	·	·	9%
COc1ccc(/C=C/C(=O)NC(=S)NNC(=O)c2cccs2)cc1	22µM*	6.5µM*	?	2µM*	4.6µM*	-12%
COc1cccc(Oc2coc3cc(OCC#N)ccc3c2=O)c1	·	·	·	·	·	7%
